Here are results for 2 molecules from PubChem BioAssay AID504900 (The Scripps Research Institute Molecular Screening Center, 2011).

The other results are listed elsewhere or left out. Values without a mark were called inactive. No stated cut-off is given here; in the data, active means inhibition above about 32%; inactive means the rest.

This assay has as its target Mu-type opioid receptor (Homo sapiens) + Delta-type opioid receptor (Homo sapiens) (UniProt P35372+P41143). In words: inverse agonists of MOR-DOR heterodimerization, confirmation, cell-based, luminescence (AID 504900).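 Further: 0% = cells with DMSO and 100% = wells lacking cells with DMSO.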 Particulars: cells expressing OPRM1/OPRD1 heterodimer, at 9.3 µM, active compounds read high.

Sequence of Mu-type opioid receptor (Homo sapiens) + Delta-type opioid receptor (Homo sapiens) (P35372 whole entry, looked up): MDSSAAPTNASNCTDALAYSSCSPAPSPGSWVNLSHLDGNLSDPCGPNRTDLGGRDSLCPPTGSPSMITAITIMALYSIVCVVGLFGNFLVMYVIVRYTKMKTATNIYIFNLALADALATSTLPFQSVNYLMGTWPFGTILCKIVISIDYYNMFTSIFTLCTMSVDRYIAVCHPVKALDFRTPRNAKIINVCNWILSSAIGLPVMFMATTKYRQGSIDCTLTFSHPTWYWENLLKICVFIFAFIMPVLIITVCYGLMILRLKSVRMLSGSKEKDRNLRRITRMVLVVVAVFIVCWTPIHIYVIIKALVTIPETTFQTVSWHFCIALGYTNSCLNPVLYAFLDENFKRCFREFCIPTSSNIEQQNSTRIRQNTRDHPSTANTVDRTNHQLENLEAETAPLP
Sequence of Mu-type opioid receptor (Homo sapiens) + Delta-type opioid receptor (Homo sapiens) (P41143 whole entry, looked up): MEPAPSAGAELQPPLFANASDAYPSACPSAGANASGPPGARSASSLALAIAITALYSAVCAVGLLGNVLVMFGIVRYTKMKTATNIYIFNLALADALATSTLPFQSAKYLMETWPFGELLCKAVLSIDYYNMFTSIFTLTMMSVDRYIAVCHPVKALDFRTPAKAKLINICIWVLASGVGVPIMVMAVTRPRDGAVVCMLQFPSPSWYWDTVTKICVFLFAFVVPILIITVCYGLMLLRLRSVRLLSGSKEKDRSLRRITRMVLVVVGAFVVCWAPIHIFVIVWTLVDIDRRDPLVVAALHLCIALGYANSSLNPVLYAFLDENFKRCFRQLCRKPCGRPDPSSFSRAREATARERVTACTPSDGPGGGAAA

Regarding `CCOC(=O)c1c(N)n(CCN2CCOCC2)c2nc3ccccc3nc12`, the inhibition is 3.09%.
In the case of `CC1=CC(=Cc2sc3ccccc3[n+]2C)C=C(C)O1` it was -2.66%.
